Screens from PubChem.
Only some compounds are listed: those with a hit (about 20% of all), similar ones and a draw of the others.
Cycloheximide cs = Cycloheximide Counterscreen for Small Molecule Inhibitors of Shiga Toxin. actives 12% (n = 300,000). cell reporter, cycloheximide protein synthesis inhibition counterscreen. AID 2314, 2010. max response, %; in the data active means max response mostly above about 13%, no sharp cut-off; inactive means mostly below about 14%; further: read at 38.3 µM for the half of the compounds with a filed dose
Shiga inhibitor = A qHTS for Small Molecule Inhibitors of Shiga Toxin; AID 2315, 2010; inhibition, % at 38.7 µM; actives 9.2% (n = 290,000); Vero cells, Shiga toxin protein synthesis inhibition reporter; in the data active means inhibition mostly above about 28%, no sharp cut-off; inactive means mostly below about 43%
Pf growth 96h = Primary qHTS for delayed death inhibitors of the malarial parasite plastid, 96 hour incubation; Potency, µM (highest dose often 28.7 µM), hits mostly inhibitors; actives 6.9% (n = 320,000); P. falciparum luciferase reporter growth, 96 h
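Plates of compound plus infected erythrocytes (2% hematocrit, 0.05% parasitemia final) incubate 96 hours, 37 C, 5% CO2. Detection reagent added; reduced luminescence from the parasites' luciferase reporter flags inhibition.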
HCMV inh = qHTS Assay for inhibitors of the human cytomegalovirus (HCMV); actives 4.5% (n = 410,000); HFF cells, HCMV-luciferase reporter, 72 h; hits give low values; activity change, negative = inhibition, % at 57.5 µM; in the data active means activity change below about -60%; inconclusive means no clear call, values can overlap the other calls; inactive means above about -39%
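Human foreskin fibroblasts infected with luciferase-reporter HCMV at MOI 1 PFU/cell, compounds at two doses. Luciferase measured 72 h post infection; normalized to buffer-only basal and Salinomycin (10uM) controls.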
Pf growth 48h = Primary qHTS for delayed death inhibitors of the malarial parasite plastid, 48 hour incubation; P. falciparum luciferase growth in erythrocytes, 48 h; Potency, µM (highest dose often 28.7 µM), most hits filed as inhibitors; actives 5.9% (n = 310,000)
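A one-generation exposure of luciferase-tagged malaria parasites in RPMI 1640/Albumax erythrocyte culture, 37 C and 5% CO2. Inhibition is inferred from decreased luminescence after adding detection reagent.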
Of the large screens only hits and unclear results are named; the others gave an inactive call. Unless noted, the call rests on the fitted dose curve; in most records, active means well fitted inhibition curve with a large enough effect; inconclusive means small, poorly fitted or top-dose-only effect, or another doubt; inactive means no such curve, though single readings can be large or run the other way.

COCCNC(=O)/C(C#N)=C/c1ccc(-c2ccc(OC)cc2[N+](=O)[O-])o1	none
Cc1ccc(O)c(CNc2cccc(C)n2)c1	Pf growth 48h inconclusive
COc1ccc(OC)c(-n2c(SCC(=O)Nc3cc(C)on3)nnc2-c2c[nH]c3ccccc23)c1	Pf growth 96h 4.7µM (no result: Pf growth 48h)
Nc1cccc(NC(=O)c2ccco2)c1	Cycloheximide cs 8.1, Pf growth 96h inconclusive
Cc1ccc([N+](=O)[O-])cc1NC(=O)CN(C(=O)c1ccc(Cl)cc1)C1CCCCC1	HCMV inh inconclusive, Pf growth 48h inconclusive
CCN1CCN(P2(=O)C=C(c3ccccc3)OC(c3ccccc3)=C2)CC1	none (no result: Pf growth 96h)
O=[N+]([O-])c1cccc(N/N=C/c2cccc3ccccc23)c1	Cycloheximide cs 30, Shiga inhibitor 42
COc1ccc(CNc2oc(COc3ccc(Cl)cc3)nc2C#N)cc1	none (no result: Pf growth 96h)
Cc1c(S(=O)(=O)NC2CCCCC2)c(=O)n(C)c(=O)n1C	none (no result: Cycloheximide cs, Shiga inhibitor)
CC1(C)Cc2c(cnn2-c2ccccc2)C(NC(=O)C2(C(N)=O)CC2)C1 (centres undefined)	HCMV inh inconclusive, Pf growth 48h 9.3µM
CC(=O)c1ccc(N2CCN(C(=O)CCCn3c(=S)[nH]c4cc5c(cc4c3=O)OCO5)CC2)cc1	Pf growth 48h 12µM
Cc1nc(C)c(-c2csc(Nc3ncccc3C)n2)s1	Cycloheximide cs 43, Shiga inhibitor 56
Cn1c(=O)c(=O)n(C)c2cc(S(=O)(=O)N3CCN(C4CCCCC4)CC3)ccc21	Pf growth 96h 8.3µM, HCMV inh inconclusive (no result: Pf growth 48h)
O=C(NCc1ccc(Cl)cc1Cl)C1CCN(S(=O)(=O)c2ccc3c(c2)OCCCO3)CC1	Cycloheximide cs 19, Pf growth 96h inconclusive
CNC(=O)c1c(NC(=O)C2=COCCO2)sc2c1CCCC2	Pf growth 96h 13µM
CCN1CCN(CCCNC(=O)CCC(=O)N2CCOc3ccccc32)CC1	none
COCCNC(=O)CSc1nc(-c2ccccc2C)nc2c1c(=O)n(C)c(=O)n2C	none (no result: Cycloheximide cs, Shiga inhibitor, Pf growth 96h, Pf growth 48h)
O=C(NC1CCCC1)C(c1ccncc1)N(C(=O)c1csnn1)c1cccc(F)c1 (centres undefined)	none
Cc1ccc(-c2nc3cc(C)ccc3o2)cc1	Cycloheximide cs 33, Shiga inhibitor 118
COc1ccccc1CNC(=O)CCn1c(=O)c2cccn2c2cccnc21	none (no result: Cycloheximide cs, Shiga inhibitor, Pf growth 96h, Pf growth 48h)
COc1ccc(OC)c(Nc2nc3ccccc3nc2-n2nc(C)cc2C)c1	none (no result: Cycloheximide cs, Shiga inhibitor, Pf growth 96h, Pf growth 48h)
O=C(NC1CN2CCC1CC2)c1ccc(-c2ccc([N+](=O)[O-])cc2)o1 (centres undefined)	Pf growth 96h inconclusive, Pf growth 48h 1.7µM
CN(CC(=O)Nc1ccc(Cl)c(C(F)(F)F)c1)C(=O)C1CC(=O)N(Cc2ccco2)C1 (centres undefined)	Pf growth 96h inconclusive, HCMV inh -89.5, Pf growth 48h inconclusive (no result: Cycloheximide cs, Shiga inhibitor)
COc1ccc(C2=NOC(Cn3nc(C(=O)NCc4cccc(C(F)(F)F)c4)cc3-c3ccccc3)C2)cc1 (centres undefined)	Pf growth 96h 4.7µM, HCMV inh inconclusive, Pf growth 48h 4.7µM (no result: Cycloheximide cs, Shiga inhibitor)
COc1cccc(-n2c(SCC(N)=O)nnc2-c2c[nH]c3ccccc23)c1	Pf growth 96h 12µM (no result: Pf growth 48h)
Brc1ccc2ncnc(NCc3ccccc3)c2c1	HCMV inh -96, Pf growth 48h inconclusive
CCn1cc(CN2CCCC(CNC(=O)COc3ccccc3OC)C2)c(C)n1 (centres undefined)	Pf growth 96h inconclusive, HCMV inh inconclusive, Pf growth 48h inconclusive
COc1ccc(CCNC(=O)/C=C/c2ccc(S(=O)(=O)N3CCOCC3)cc2)cc1	Pf growth 96h inconclusive (no result: Cycloheximide cs, Shiga inhibitor)
COc1ccc(/C=C(\C#N)C(=O)Nc2ccccn2)cc1	Cycloheximide cs 21.5
Cc1ccc(S(=O)(=O)N2CCN(C(=O)CSc3nccn3C)CC2)cc1	none
O=P1(NCCCn2cc[n+](Cc3nc4ccccc4[nH]3)c2)C=C(c2ccccc2)OC(c2ccccc2)=C1	Pf growth 96h 2.3µM, Pf growth 48h 12µM
O=C(O)Cc1ccc(NS(=O)(=O)c2ccc3c(c2)OCCO3)cc1	none (no result: Cycloheximide cs, Shiga inhibitor, Pf growth 96h, Pf growth 48h)
CC(=O)Nc1cccc(NC(=O)c2ccco2)c1	Pf growth 96h inconclusive
O=C(Nc1cccc(F)c1)c1ccco1	Cycloheximide cs 29.2, Shiga inhibitor 42.4, HCMV inh inconclusive
Cc1ccccc1Cn1ccc(NC(=O)c2onc(C)c2Cl)n1	Cycloheximide cs 29, Shiga inhibitor 76
